For one sequence, binding signal results are on record in publication PMC7862700, “An all-to-all approach to the identification of sequence-specific readers for epigenetic DNA modifications on cytosine”.

Assay in all cases: DAPPL (digital affinity profiling via proximity ligation, sequencing); 10 mM Tris-HCl pH 7.5, 50 mM NaCl, 1 mM DTT, 4% glycerol, room temperature, 30 min; GST-TFs on glutathione beads, 16-mer random dsDNA library, 0.1% formaldehyde crosslink after washing; high values mean tight binding
What all share (conditions): protein: recombinant; tags: N-terminal GST; dsDNA, one strand shown

For one experiment, the target named is T1, ELK1 (Homo sapiens, UniProt P19419 1-428).
T1 sequence: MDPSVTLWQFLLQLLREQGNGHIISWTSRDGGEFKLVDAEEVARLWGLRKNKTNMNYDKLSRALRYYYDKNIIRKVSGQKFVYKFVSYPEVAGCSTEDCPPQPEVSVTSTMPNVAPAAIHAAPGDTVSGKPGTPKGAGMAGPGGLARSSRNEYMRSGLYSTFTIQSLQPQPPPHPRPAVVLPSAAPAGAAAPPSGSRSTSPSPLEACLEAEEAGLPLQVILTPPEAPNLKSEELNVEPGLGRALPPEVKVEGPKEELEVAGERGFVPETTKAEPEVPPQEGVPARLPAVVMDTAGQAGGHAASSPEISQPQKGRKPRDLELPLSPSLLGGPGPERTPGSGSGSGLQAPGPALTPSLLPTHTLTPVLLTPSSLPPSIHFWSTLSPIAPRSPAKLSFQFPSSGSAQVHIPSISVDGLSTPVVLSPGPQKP
In a few lines: (§1)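 The binding signal reported is, for every hexamer, its read frequency for a factor over its read frequency for the tag-only sample. Reads came from pools of yeast-expressed, GST-fused human transcription factors on glutathione beads, barcoded with DNA and mixed with that sample, which were incubated with 200 nmole of a random double-stranded 16-mer DNA library in Tris/NaCl/DTT/glycerol buffer at room temperature for 30 min. After washing, the pools were crosslinked with 0.1% formaldehyde, proximity-ligated with BsaI/T4 ligase for 1 h at 37 °C, PCR-amplified and sequenced on an Illumina NextSeq500.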

For the next experiment, the target named is T2, GABPA (Homo sapiens, UniProt Q06546 1-454).
T2 sequence: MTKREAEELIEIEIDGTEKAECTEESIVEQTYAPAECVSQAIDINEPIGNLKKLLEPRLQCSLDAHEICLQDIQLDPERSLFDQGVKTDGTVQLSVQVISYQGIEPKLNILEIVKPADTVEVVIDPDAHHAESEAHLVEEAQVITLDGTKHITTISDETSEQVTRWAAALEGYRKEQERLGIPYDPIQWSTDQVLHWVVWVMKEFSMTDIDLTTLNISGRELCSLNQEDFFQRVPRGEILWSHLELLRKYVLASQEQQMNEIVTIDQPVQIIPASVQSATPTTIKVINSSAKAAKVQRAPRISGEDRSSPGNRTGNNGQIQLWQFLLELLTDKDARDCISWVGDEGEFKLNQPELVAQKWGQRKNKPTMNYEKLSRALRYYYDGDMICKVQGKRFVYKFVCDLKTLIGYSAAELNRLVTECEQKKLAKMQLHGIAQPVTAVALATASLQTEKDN
A digest of the protocol: as §1

A further experiment concerns the target T3, ERG (Homo sapiens, UniProt P11308 1-479).
T3 sequence: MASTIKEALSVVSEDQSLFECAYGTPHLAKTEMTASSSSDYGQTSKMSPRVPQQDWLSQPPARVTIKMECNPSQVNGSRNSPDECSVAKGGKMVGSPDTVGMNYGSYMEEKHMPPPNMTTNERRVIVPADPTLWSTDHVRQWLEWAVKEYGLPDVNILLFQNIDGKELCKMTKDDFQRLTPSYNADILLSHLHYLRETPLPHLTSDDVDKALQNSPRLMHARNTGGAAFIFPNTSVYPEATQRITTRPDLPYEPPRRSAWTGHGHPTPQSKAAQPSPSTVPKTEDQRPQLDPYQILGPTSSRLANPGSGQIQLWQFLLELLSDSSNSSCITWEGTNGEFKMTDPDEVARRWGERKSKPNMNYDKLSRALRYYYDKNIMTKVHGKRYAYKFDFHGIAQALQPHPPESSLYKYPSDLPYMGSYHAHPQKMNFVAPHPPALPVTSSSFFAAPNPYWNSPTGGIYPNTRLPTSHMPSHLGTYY
In a few lines:
as §1

Another experiment addresses T4, EHF (Homo sapiens, UniProt Q9NZC4 1-300).
T4 sequence: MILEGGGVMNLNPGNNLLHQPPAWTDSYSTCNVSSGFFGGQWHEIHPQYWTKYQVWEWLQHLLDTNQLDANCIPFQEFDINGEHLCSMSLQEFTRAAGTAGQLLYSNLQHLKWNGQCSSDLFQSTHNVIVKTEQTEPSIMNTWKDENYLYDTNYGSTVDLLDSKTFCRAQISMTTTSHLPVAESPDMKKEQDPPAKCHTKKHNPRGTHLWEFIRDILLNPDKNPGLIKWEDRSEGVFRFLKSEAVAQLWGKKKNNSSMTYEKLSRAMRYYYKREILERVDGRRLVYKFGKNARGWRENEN
In a few lines: as §1

For another experiment, the target named is T5, FEV (Homo sapiens, UniProt Q99581 1-238).
T5 sequence: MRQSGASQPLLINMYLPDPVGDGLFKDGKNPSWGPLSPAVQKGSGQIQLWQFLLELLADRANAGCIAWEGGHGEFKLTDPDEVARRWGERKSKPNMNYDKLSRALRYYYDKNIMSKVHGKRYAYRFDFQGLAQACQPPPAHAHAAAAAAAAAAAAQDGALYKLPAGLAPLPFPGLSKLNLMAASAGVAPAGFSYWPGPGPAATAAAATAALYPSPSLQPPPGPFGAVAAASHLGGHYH
In a few lines:
as §1

A further experiment deals with ETV5 (Homo sapiens, UniProt P41161 1-510). In a few lines:
as §1

Another experiment addresses T6, ETS2 (Homo sapiens, UniProt P15036 1-469).
T6 sequence: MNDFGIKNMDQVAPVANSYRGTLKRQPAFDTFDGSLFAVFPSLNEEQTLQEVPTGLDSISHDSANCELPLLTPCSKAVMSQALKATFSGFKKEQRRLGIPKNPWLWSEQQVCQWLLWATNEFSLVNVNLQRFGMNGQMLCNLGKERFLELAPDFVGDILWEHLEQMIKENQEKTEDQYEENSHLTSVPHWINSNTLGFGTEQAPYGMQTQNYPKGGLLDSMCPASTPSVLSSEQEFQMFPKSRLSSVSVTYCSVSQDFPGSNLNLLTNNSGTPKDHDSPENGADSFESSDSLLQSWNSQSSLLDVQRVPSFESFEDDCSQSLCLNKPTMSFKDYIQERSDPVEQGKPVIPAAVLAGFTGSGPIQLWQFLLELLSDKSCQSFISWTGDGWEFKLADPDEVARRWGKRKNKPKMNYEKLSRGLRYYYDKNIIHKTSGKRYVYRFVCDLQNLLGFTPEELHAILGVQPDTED
A digest of the protocol:
as §1

A further experiment has as its target T7, ETV7 (Homo sapiens, UniProt Q9Y603 1-341).
T7 sequence: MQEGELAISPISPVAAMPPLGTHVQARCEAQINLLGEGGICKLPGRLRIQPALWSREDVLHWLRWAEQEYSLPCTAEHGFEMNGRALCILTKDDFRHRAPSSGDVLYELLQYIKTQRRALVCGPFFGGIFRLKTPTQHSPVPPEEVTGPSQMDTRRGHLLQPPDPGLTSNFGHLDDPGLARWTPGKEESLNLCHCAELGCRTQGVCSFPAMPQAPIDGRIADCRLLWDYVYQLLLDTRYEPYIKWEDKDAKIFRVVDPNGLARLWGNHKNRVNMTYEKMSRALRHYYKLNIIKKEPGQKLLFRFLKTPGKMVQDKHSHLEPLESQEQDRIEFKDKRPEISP
A digest of the protocol:
as §1

The target of another experiment is ETV6 (Homo sapiens, UniProt P41212 1-452). A digest of the protocol:
as §1

ETV6, sequence (P41212 whole entry): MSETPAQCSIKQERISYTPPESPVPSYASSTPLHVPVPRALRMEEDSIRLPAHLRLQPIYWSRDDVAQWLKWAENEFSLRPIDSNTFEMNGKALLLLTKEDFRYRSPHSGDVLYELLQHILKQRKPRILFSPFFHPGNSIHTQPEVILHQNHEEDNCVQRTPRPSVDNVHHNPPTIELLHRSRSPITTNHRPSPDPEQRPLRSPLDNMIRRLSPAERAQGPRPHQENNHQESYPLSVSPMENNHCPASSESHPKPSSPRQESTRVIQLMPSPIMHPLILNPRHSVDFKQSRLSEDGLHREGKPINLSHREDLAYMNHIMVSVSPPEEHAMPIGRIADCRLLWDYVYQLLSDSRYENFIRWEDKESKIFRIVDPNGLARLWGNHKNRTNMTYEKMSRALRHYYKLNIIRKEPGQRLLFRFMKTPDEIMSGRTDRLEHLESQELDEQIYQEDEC
ETV5, sequence (P41161 whole entry): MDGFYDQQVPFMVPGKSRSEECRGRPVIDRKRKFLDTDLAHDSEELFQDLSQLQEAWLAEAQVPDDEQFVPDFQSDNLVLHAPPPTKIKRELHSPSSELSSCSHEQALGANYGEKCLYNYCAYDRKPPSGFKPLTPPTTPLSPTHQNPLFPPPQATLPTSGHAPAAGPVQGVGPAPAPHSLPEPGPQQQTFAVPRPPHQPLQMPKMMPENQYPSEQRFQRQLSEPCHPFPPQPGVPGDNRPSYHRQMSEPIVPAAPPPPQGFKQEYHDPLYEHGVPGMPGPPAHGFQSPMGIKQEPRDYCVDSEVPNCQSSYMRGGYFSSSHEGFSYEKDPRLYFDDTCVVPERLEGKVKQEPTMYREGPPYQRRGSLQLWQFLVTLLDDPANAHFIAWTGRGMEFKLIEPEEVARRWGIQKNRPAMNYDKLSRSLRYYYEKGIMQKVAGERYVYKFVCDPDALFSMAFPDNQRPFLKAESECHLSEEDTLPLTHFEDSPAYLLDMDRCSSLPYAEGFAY

Consider TGGCGA, for which the binding signal was 1.02 fold enrichment (6-mer frequency, TF over GST control) with ELK1; 1.01 fold enrichment (6-mer frequency, TF over GST control) with GABPA; 1.02 fold enrichment (6-mer frequency, TF over GST control) with ERG; 1.01 fold enrichment (6-mer frequency, TF over GST control) in the experiment with EHF; 1.02 fold enrichment (6-mer frequency, TF over GST control) with FEV; 1.01 fold enrichment (6-mer frequency, TF over GST control) with ETV5. Besides, the binding signal was 1.06 fold enrichment (6-mer frequency, TF over GST control) with ETS2; 1.07 fold enrichment (6-mer frequency, TF over GST control) in the experiment with ETV7; 1.03 fold enrichment (6-mer frequency, TF over GST control) with ETV6.
